One experiment deals with DIO2 (gene 1734). The experiment in a line: CCTE_GLTED_hDIO2: CCTE's human Deiodinase 2 (DIO2) Inhibition Assay, Great Lakes Toxicology and Ecology Division (GLTED) Lab (AID 2284050; active = hit-call score of the fitted dose curve at least 0.9, where 1 is the maximum). In short, it runs like this: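 Cell-free human DIO2 enzyme was incubated with test chemical for 3 h; iodide liberated from substrate was then quantified by the Sandell-Kolthoff reaction (absorbance), run in triplicate. Loss of signal versus DMSO baseline indicated inhibition.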

The next experiment has as its system DIO3 (gene 1735). The experiment is described as follows: CCTE_GLTED_hDIO3: CCTE's human Deiodinase 3 (DIO3) Inhibition Assay, Great Lakes Toxicology and Ecology Division (GLTED) Lab (AID 2284055; active = hit-call score of the fitted dose curve at least 0.9, where 1 is the maximum;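 also: potency is for inhibition seen as loss of released iodide signal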). In short, it runs like this: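 Cell-free assay with human DIO3 enzyme produced by adenovirus expression; enzyme incubated with test chemical for 3 hours. Liberated iodide then measured by Sandell-Kolthoff absorbance; loss of signal versus DMSO baseline indicates inhibition, run in triplicate.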

Experiment [1] is described as follows: CCTE_Shafer_MEA_acute_AB: CCTE's Alamar Blue Assay for Cytotoxicity in the Neural Acute Assay, Shafer Lab (AID 2284069; active = hit-call score of the fitted dose curve at least 0.9, where 1 is the maximum;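 also: active compounds lower the viability signal compared with DMSO wells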). In short, it runs like this:
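Primary rat cortical neurons on MEA plates, exposed acutely after baseline recording on day 13 or 15 post-plating. Viability by CellTiter Blue resazurin reduction (1:6 reagent dilution), fluorescence 544/590 nm; loss of signal versus DMSO.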
(In general: Resazurin is reduced to fluorescent resorufin, in cell work by metabolically active cells.)

Experiment [2] can be described thus: CCTE_Shafer_MEA_dev_network_spike_peak: CCTE's Neural Network Formation Assay for Mean Number of Electrodes in Network Spike, Shafer Lab (AID 2284049).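 As to AC50: fitted for loss of signal meaning fewer electrodes in network spikes than DMSO.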 The method, boiled down:
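Network-spike peak electrode count from recordings on days 5, 7, 9 and 12 was combined as trapezoidal area under the curve. Rat cortical cultures were treated continuously from plating, with compound renewed at each feed (DIV 5, 9); fits versus DMSO.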

A short description of experiment [3]: CCTE_Shafer_MEA_dev_spike_duration_mean: CCTE's Neural Network Formation Assay for Mean Spike Duration, Shafer Lab (AID 2284051).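 Also: mean network spike duration pooled as area under curve over DIV 5 to 12 recordings.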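 As to AC50: potency for a decrease in mean network spike duration versus DMSO.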 In short, it runs like this: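 Primary rat cortical neurons on 16-electrode MEA wells (PEI-coated, laminin in plating drop), exposed from plating through DIV 12 with compound renewed at DIV 5 and 9. Mean network-spike duration recorded DIV 5, 7, 9, 12; trapezoidal AUC across days, DMSO baseline.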

A short description of experiment [4]: CCTE_Shafer_MEA_dev_network_spike_duration_std: CCTE's Neural Network Formation Assay for Standard Deviation of Network Spike Duration, Shafer Lab (AID 2284052).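 Also: area under curve of spike duration SD across recording days 5 to 12; hits are decreases in network spike duration SD versus DMSO vehicle.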 In short, it runs like this: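 Primary rat cortical neurons on PEI-coated 16-electrode MEA wells, exposed from plating day 0 through day 12 with compound renewed at DIV 5 and 9. Network spike duration SD recorded on days 5, 7, 9, 12, collapsed as trapezoidal AUC; loss-of-signal fit versus DMSO.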

A short description of experiment [5]: CCTE_Shafer_MEA_dev_per_network_spike_spike_percent: CCTE's Neural Network Formation Assay for Percent of Spikes in a Network Spike, Shafer Lab (AID 2284054). The method, boiled down:
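Rat primary cortical neurons were grown on 48-well MEA plates (16 electrodes/well), exposed from plating day 0 through day 12, with treatment renewed on DIV 5 and 9. Percent of spikes within 0.05 s network-spike peaks was measured, summarised as AUC across days 5, 7, 9, 12.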

Experiment [6] in a line: CCTE_Shafer_MEA_dev_LDH: CCTE's Lactate Dehydrogenase Assay for Cytotoxicity in the Neural Network Formation Assay, Shafer Lab (AID 2284068; active = hit-call score of the fitted dose curve at least 0.9, where 1 is the maximum;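 also: exposure for twelve days from plating with re-dosing on DIV 5 and 9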). The method, boiled down: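 Primary rat cortical neurons were plated on PEI/laminin MEA plates and exposed from day 0 for twelve days, with compound renewed at DIV 5 and 9. Cytotoxicity was determined by spectrophotometric LDH assay relative to DMSO.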

Experiment [7] is described as follows: UKN5_HCS_SBAD2_cell_viability: Viability Assessment in the University of Konstanz (UKN) Leist Lab Neurite Outgrowth Assay in human iPSC-derived immature Dorsal Root Ganglia Neurons (UKN5) (AID 2284056). In short, it runs like this: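 iPSC-derived immature peripheral neurons (SBAD2) seeded on Matrigel with CHIR99021, SU5402 and DAPT, dosed 1 h later for 24 h. Viability from Hoechst H-33342 and calcein-AM live staining, high-content imaging; bidirectional fit versus DMSO.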

Experiment [8] can be described thus: UKN5_HCS_SBAD2_neurite_outgrowth: University of Konstanz (UKN) Leist Lab Neurite Outgrowth Assay in human iPSC-derived immature Dorsal Root Ganglia Neurons (UKN5) (AID 2284070). The note with it: actives raise or lower the signal. The method, boiled down:
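Human iPSC-derived immature DRG neurons (SBAD2) on Matrigel with CHIR99021 (1.5 uM), SU5402 (5 uM), DAPT (5 uM); compounds added 1 h post-seeding for 24 h. Calcein-AM neurite area imaged; bidirectional fit vs DMSO.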

“And” between values parts separate entries of the source, which are not always exact repeats. Equal entries are not always repeated. Inconclusive results are not listed. Some structures have more than one record in an assay (separate samples or runs), and their calls can disagree. The source made the active and inactive calls. The calls were made as follows, unless noted: active = hit-call score of the fitted dose curve at least 0.9, where 1 is the maximum; inactive = score below 0.9.

As usually defined, the AC50 is the midpoint of the concentration-response curve, whichever way the signal moves. Turning to `Oc1ccccc1-c1ccccc1`, the AC50 with DIO2 (gene 1734) was 38.2 µM (active); in the experiment on DIO3 (gene 1735) it was 89.4 µM (active).
Regarding `CCCN(CCC)c1c([N+](=O)[O-])cc(S(N)(=O)=O)cc1[N+](=O)[O-]`, the half-maximal activity concentration (AC50) is 141 µM (active) in the experiment with DIO2 (gene 1734) and 160 µM (active) in the experiment on DIO3 (gene 1735). The result in experiment [1] was inactive.
Consider `COC(=O)C(C)Oc1ccc(Oc2ccc(Cl)cc2Cl)cc1` (centres undefined), for which, in [1], the outcome was inactive.
In the case of `C=CC1(C)OC(=O)N(c2cc(Cl)cc(Cl)c2)C1=O` (centres undefined), the AC50 in experiment [2] was 50 µM (active). The outcome in [3], in experiment [4], in experiment [5] and in experiment [6] was inactive.
For `CCCCOC(=O)c1ccccc1C(=O)OCCCC`, the values for the AC50 in experiment [2], in experiment [3] and in [6] were 74.9 µM (active), 50 µM (active) and 50 µM (active), respectively. The call in [4] and in experiment [5] was inactive.
As to `CCCCNC(=O)n1c(NC(=O)OC)nc2ccccc21`, the AC50 is 15 µM (active) in [2] and 7.98 µM (active) in experiment [8]. The compound was called inactive in experiment [3], in experiment [4], in [5] and in experiment [7].
For the compound `COc1ccc(C(c2ccc(OC)cc2)C(Cl)(Cl)Cl)cc1`, the AC50 is 8.43 µM (active) in [2]; 2.99 µM (active) in experiment [3]; 1.97 µM (active) in [4]; 3.28 µM (active) in experiment [5]; 4.87 µM (active) in experiment [6].
In the case of `CCOC(=O)CC(SP(=S)(OC)OC)C(=O)OCC` (centres undefined), the AC50 in [2] is 14.2 µM (active) and 8.93 µM (active); in [3] it was 13.1 µM (active) and 4.76 µM (active); in [4], 13.3 µM (active); in experiment [5] it was 11 µM (active) and 3.69 µM (active); in experiment [6], 19.9 µM (active) and 24.6 µM (active). In addition, the outcome in experiment [4] was inactive.
Take `COP(N)(=O)SC` (centres undefined): the AC50 in experiment [2] was 15 µM (active). Further, the compound was called inactive in [2], in [3], in [4], in [5] and in experiment [6].
`CCCCNC(=O)OCC#CI`: the AC50 is 3.81 µM (active) and 1.53 µM (active) in [2]; 3.81 µM (active) and 1.12 µM (active) in experiment [3]; 2.46 µM (active) and 1.09 µM (active) in [4]; 2.91 µM (active) and 1.17 µM (active) in experiment [5]; 3.84 µM (active) and 1.13 µM (active) in experiment [6]. The result in experiment [1] was inactive.
Regarding `C=CCC1=C(C)C(OC(=O)C2C(C=C(C)C)C2(C)C)CC1=O` (centres undefined), the AC50 in [2] is 2.93 µM (active) and 14.8 µM (active); in the experiment with DIO2 (gene 1734) it was 44.9 µM (active); in experiment [5] it was 4.76 µM (active); in the experiment with DIO3 (gene 1735), 40.9 µM (active); in experiment [6], 23.6 µM (active). Besides, the compound was called inactive in experiment [3], in [4], in [5] and in [1].
With `CC(C)(C)c1ccc(CSc2cnn(C(C)(C)C)c(=O)c2Cl)cc1`, the AC50 is 0.0022 µM (active) in experiment [2]; 0.00163 µM (active) in [3]; 0.000239 µM (active) in experiment [4]; 0.00179 µM (active) in experiment [5]; 0.00284 µM (active) in experiment [6].
As for `N#Cc1nn(-c2c(Cl)cc(C(F)(F)F)cc2Cl)c(N)c1S(=O)C(F)(F)F` (centres undefined), the compound was called inactive in experiment [2], in experiment [3], in experiment [4] and in experiment [1]. Besides, the AC50 with DIO2 (gene 1734) was 29.6 µM (active); in [5], 4.41 µM (active); with DIO3 (gene 1735), 1.13 µM (active); in [6], 23.8 µM (active).
Consider `CNC(=O)ON=CC(C)(C)SC`, for which the result in [2], in experiment [3], in [4], in experiment [5], in experiment [6] and in [1] was inactive.
On to `OC(c1ccc(Cl)cc1)(c1cncnc1)c1ccccc1Cl` (centres undefined), for which the outcome in experiment [1] was inactive.

For the origin of these results see PubChem BioAssay (EPA / NIEHS).
